SMN2 splice enh – SMN2 splice variant enhancement. Potency, µM (titrated, usually from 46.1 µM), without a hit: at the highest dose activity change, positive = activation, actives largely listed as activators. 210,000 compounds, 2.8% hits. HEK293 SMN2-luciferase splicing reporter, luminescence, 30-36 h; note: % of control where 0% means no effect; nearly all actives have a fitted effect of over 55% in size
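HEK293 cells carry an SMN2 […]–luciferase reporter in which exon 7 inclusion puts luciferase in frame. Cells were plated 10-12 h before compound addition, then incubated 30-36 h at 37C. ONE-Glo luminescence was read; sodium butyrate at 4.5 mM final served as control.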
Rab9 promoter act – activates the Rab9 promoter. Huh7 Rab9 promoter-luciferase reporter, luminescence, 24 h. Potency, µM (top dose mostly 9.22 µM), inactives show at the top dose activation, negative = inhibition, most hits filed as activators. 320,000 compounds, 2.8% hits; note: % of control where 0% means no effect; nearly all actives have a fitted effect of over 60% in size
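Huh7 cells stably carrying Rab9 promoter–luciferase reporter, plated 1500 cells/well, compound added after 2 h and incubated 24 h at 37 °C; luciferase luminescence then read after 10 min with detection reagent.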
FLuc counter – inhibits or activates purified firefly luciferase, miR-21 counter-screen | Potency, µM (highest dose often 57.5 µM), inactives show top-dose activity change, negative = inhibition, most hits filed as inhibitors | 360,000 compounds, 6.9% hits | P08659 | purified FLuc, Km substrates, luminescence inhibition | AID 588342;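 note: plate controls were vehicle for no effect and reference inhibitor for full effect; nearly all actives have a fitted effect of over 55% in size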
Target sequence (P08659 whole entry, looked up): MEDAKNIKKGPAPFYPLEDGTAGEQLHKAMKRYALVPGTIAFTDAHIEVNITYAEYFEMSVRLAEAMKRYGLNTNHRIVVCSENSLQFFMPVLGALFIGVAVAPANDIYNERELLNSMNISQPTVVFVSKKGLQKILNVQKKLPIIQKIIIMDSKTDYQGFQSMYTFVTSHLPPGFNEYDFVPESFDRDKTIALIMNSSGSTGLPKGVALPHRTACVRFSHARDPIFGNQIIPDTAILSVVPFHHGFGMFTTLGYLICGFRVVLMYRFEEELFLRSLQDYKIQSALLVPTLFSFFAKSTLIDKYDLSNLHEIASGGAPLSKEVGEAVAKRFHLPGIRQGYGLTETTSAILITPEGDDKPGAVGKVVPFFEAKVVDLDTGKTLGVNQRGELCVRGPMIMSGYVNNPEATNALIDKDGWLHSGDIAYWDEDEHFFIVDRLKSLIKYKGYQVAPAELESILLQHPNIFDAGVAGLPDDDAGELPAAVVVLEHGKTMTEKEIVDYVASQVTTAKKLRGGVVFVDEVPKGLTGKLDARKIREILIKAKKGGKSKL
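Purified P. pyralis luciferase, 10 nM final, with Km-level 10 uM D-luciferin and 10 uM ATP in 50 mM Tris acetate pH 7.5, 10 mM Mg acetate, 0.01% Tween-20, 0.05% BSA; 6-point qHTS titration about 60 µM downward; luminescence read.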
NPC1 promoter act – activators of NPC1 promoter. Potency, µM (series often up to 9.22 µM), inactives show at the top dose activation, most hits filed as activators. AID 485313. 320,000 compounds, 2.4% hits. Huh7 NPC1 promoter luciferase reporter, 24 h; note: % of control where 0% means no effect; nearly all actives have a fitted effect of over 60% in size
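Quantitative HTS used a cell-based reporter: Huh7 cells stably bearing the NPC1 promoter upstream of luciferase were treated with compounds for 24 h, and promoter activation was read as luminescence.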
KinaseGlo FLuc – blocks Kinase-Glo luciferase, a counter-screen artifact | 200,000 compounds, 0.28% hits | AID 1379 | Potency, µM (titrated, usually from 38.3 µM), inactives show top-dose activity change, negative = inhibition, most hits filed as inhibitors | Kinase-Glo luciferase, ATP luminescence, 8 min | Q27757; note: % is set by controls: 0 for no effect and ±100 for the full control effect; nearly all actives have a fitted effect of over 60% in size
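Substrate mix (final 50 mM imidazole pH 7.2, 50 mM KCl, 7 mM MgCl2, 10 uM ATP, 0.01% Tween 20, 0.05% BSA) plus pin-tool compound, then Kinase-Glo detection mix; 8 min ambient, luminescence read.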
ELG1 genotoxic – genotoxicity induction in ELG1-luciferase HEK293T cells | HEK293T ELG1-luciferase reporter, luminescence, 16 h | Potency, µM (top dose mostly 46 µM), for the others: top-dose activity change, positive = activation, hits mostly activators | 330,000 compounds, 1.3% hits; note: % of control where 0% means no effect; nearly all actives have a fitted effect of over 60% in size
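ELG1-luciferase HEK293T cells, 2,000/well; compound pinned in; 16 hr, 37 °C, 5% CO2; ONE-Glo, 30 min RT; luminescence on CCD imager.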
Numbers without * were called inactive; ? = inconclusive; . = no result shown; [ ] = dose if it differs, or a comment. Most compounds without a hit are left out; they make up all but 7.5% or so of the library. Calls come from the whole dose curve; as a rule, active = well fitted curve in the direction sought with a large enough effect; inconclusive = small, poorly fitted or top-dose-only effect, or another doubt; inactive = no such curve, though single readings can be large; an effect the other way counts as inactive or inconclusive. Potency is the fitted concentration of half-maximal effect.

SMILES | SMN2 splice enh | Rab9 promoter act | FLuc counter | NPC1 promoter act | KinaseGlo FLuc | ELG1 genotoxic
O=S(=O)(Nc1ccc(-c2nc3cccnc3s2)cc1)c1ccc(Cl)s1 | 13µM* | ? | 19µM* | ? | 3% | 8.2µM*
CN(C)c1ccc(/C=N/NC(=O)C(O)(c2ccccc2)c2ccccc2)o1 | -6% | -4% | 0% | -2% | 1% | -1%
Cc1c(C(=O)Nc2cccc(F)c2)cnn1-c1ccccc1 | . | 1.4µM* | 6µM* | 1.6µM* | . | ?
O=C(Nc1ccc(Cl)cc1F)c1oc(=O)c2ccccc2c1-c1ccccc1 | -2% | . | -3% | . | . | .
O=C(N/N=C/c1ccc(N2CCOCC2)cc1)c1ccccc1NS(=O)(=O)c1cccs1 | 27% | 2% | ? | 0% | 0% | 0%
CN(C)CCCNc1cc(C(C)(C)C)nc2c(-c3ccc(Cl)cc3)cnn12 | . | -2% | ? | 0% | . | 8%
CCNC(=O)CSc1nnc(-c2cccc(S(=O)(=O)N3CCOCC3)c2)o1 | . | 0% | -6% | 0% | . | 1%
Cc1ccc(NC(=O)CSc2nnc(N)s2)c(C)c1 | 12% | . | -9% | . | . | .
CCCc1cc(C(=O)Nc2cc(Cl)ccc2O)no1 | . | ? | 11µM* | ? | . | 16µM*
COc1ccc(OC)c(/C=N/NC(=O)c2cc3c(OC)cc(OC)cc3[nH]2)c1 | . | 3% | 15µM* | 9% | . | -10%
COc1ccc(CCNC(=O)CCCCn2c(=O)c3ccccc3n(Cc3ccc(Cl)cc3)c2=O)cc1OC | -16% | . | -9% | . | . | .
COC(=O)Cc1nc(NC(=O)c2cccs2)sc1C | . | ? | 17µM* | ? | . | 15%
NC(=O)c1ccccc1NC(=O)Nc1ccc(F)c(Cl)c1 | 18% | 0% | 9.5µM* | -2% | ? | 5%
CC1(C)OC(=O)C(=Cc2ccc(-c3ccc(Cl)c(C(=O)O)c3)o2)C(=O)O1 | 10% | -1% | 15µM* | -4% | -2% | -2%
COc1ccc(NC(=O)Nc2nnc(N3CCCCCC3)s2)c(OC)c1 | . | . | -1% | . | . | .
Cc1ccc(-c2ccc(=O)n(CC(=O)Nc3ccc(C)cc3Cl)n2)cc1 | 5% | . | 5% | . | . | .
CC(C)c1ccc(NC(=O)N2CCc3ccccc3C2)cc1 | 13µM* | 4µM* | 11µM* | ? | 1% | ?
Cc1ccc(C(=O)Nc2nc(C)c(C(=O)Nc3ccc4c(c3)CCC4)s2)cc1 | 5.6µM* | -4% | 15µM* | -13% | -15% | 18µM*
Cc1ccc(-n2c(C)cc(C(=O)CSc3nncs3)c2C)cc1 | 12% | 0.5µM* | 3µM* | 1µM* | -10% | ?
Nc1nc2[nH]c(=O)[nH]c2c(=O)[nH]1 | -6% | . | . | . | 0% | .
Fc1ccccc1N1CCN(c2cnc3ccccc3n2)CC1 | 2.8µM* | . | 2.1µM* | . | -3% | .
CCOC(=O)N1CCN(C(=O)CSCC(=O)Nc2nc(-c3ccc(-c4ccccc4)cc3)cs2)CC1 | -2% | ? | -16% | ? | -3% | 2.6µM*
CCCCOC(=O)Nc1ccc(N2CCCCC2)cc1 | 11µM* | 3.2µM* | 3µM* | 2.2µM* | -1% | ?
CN(C(=O)c1cccnc1)c1nnc(-c2cccnc2)s1 | 3% | 11% | -8% | 9% | -1% | 7%
Cc1ccc(C(=O)OCc2nc3ccccc3s2)o1 | . | ? | 15µM* | 1% | . | ?
SMILES | SMN2 splice enh | Rab9 promoter act | FLuc counter | NPC1 promoter act | KinaseGlo FLuc | ELG1 genotoxic
CCOC(=O)c1nnn(C(CC)C(=O)Nc2ccc(F)cc2)c1C(=O)OCC (stereo unspecified) | -3% | . | -1% | . | . | .
CC1CCCN(C(=O)c2cc3c(=O)n4ccccc4nc3s2)C1 (stereo unspecified) | . | ? | 17µM* | ? | . | 16µM*
Cc1ccc(C)n1-n1c(C)nc2sc(-c3ccccc3)cc2c1=O | -16% | ? | 17µM* | ? | -1% | ?
Cc1ccc(/C=N/Nc2ccc(F)cc2F)s1 | . | ? | 13µM* | 1.6µM* | . | ?
Cc1ccc(S(=O)(=O)NCC(=O)N2CCN(c3ccc(F)cc3)CC2)cc1 | . | 11% | 0% | -1% | . | -1%
COc1ccccc1NC(=O)c1cc(-c2ccc(OC)c(OC)c2)nc2ccccc12 | . | 2% | 9.5µM* | 0% | . | -1%
COc1cc(OC)cc(-c2nc(-c3ccccc3)no2)c1 | 22µM* | ? | -14%[2.3 µM] | ? | 3% | ?
Cc1c(Nc2nc(-c3cccc([N+](=O)[O-])c3)cs2)c(=O)n(-c2ccccc2)n1C | . | -12% | -4% | 1% | -1% | 1%
COCC(=O)Nc1ccc(OC)c(Cl)c1 | . | 10% | 1% | 11% | . | 12%
Cc1cccc(-n2ncc3c(NCCN4CCOCC4)ncnc32)c1 | -9% | 29% | ? | 26% | 0% | 0%
CCc1ccc(CNC(=O)C2CCCN(c3nn4c(=O)cc(C)nc4s3)C2)cc1 (stereo unspecified) | . | 1% | 7% | -2% | . | 4%
O=C(COc1ccccc1)NCCSCc1ccccc1Cl | . | 7% | 27µM* | 20% | 1% | 17%
CSCc1c(C(=O)Nc2ccc(N3CCOCC3)cc2)oc2ccccc12 | -20% | 0% | 1% | 7% | -1% | 5%
Cc1cccc(NC(=O)N2CCCCCC2)c1 | . | ? | ? | 25% | . | ?
Cc1cc(C)n(C(C)CC(=O)Nc2ccc(Cl)cc2C)n1 (stereo unspecified) | . | . | 0% | . | . | .
CSCCC(NC(=O)c1ccccc1Br)C(=O)NCC(c1ccco1)N1CCCCC1 (stereo unspecified) | . | -2% | 2% | 0% | . | 2%
CCCCOc1ccccc1C1NC(=O)CCC1[N+](=O)[O-] (stereo unspecified) | . | 1% | 0% | -2% | . | -2%
CCOc1ccc(S(=O)(=O)N(CC(=O)NCc2cccnc2)c2ccc(F)cc2)cc1 | . | 1% | 3% | 0% | . | -22%
Fc1ccc(-n2ncc3c(SCc4cccnc4)ncnc32)cc1 | -32% | ? | 6.7µM* | 25% | 0% | 23µM*
COc1cccc(C(=O)NCc2cn3cccc(C)c3n2)c1 | . | . | 5% | . | . | .
COC(=O)Nc1ccc2c(c1)ncn2C1CCCCC1 | 1% | 0% | 17µM* | 16% | -9% | 12%
CCS(=O)(=O)c1ccc2oc(Nc3ccccc3Cl)nc2c1 | . | 0.63µM* | 9.5µM* | 1.6µM* | . | 5.2µM*
CCOC(=O)Cn1c(=O)n(C2CCCCC2)c2nc(-c3cccc(C)c3)nc(C(N)=O)c21 | . | . | 0% | . | . | .
Cc1cc(N2CCN(C)CC2)nc2ccc(NC(=O)c3ccc(Br)o3)cc12 | -2% | 22% | 15µM* | ? | -6% | 3%
CC(=O)OCC(=O)c1c[nH]c2ccccc12 | -1% | 0% | -16% | 4% | -6% | 1%
